Test results taken from PubChem BioAssay (EPA / NIEHS).
Some compounds were tested as several samples or in several runs, with calls that do not always agree. Active and inactive are the calls of the source. How the source made its calls: active means hit-call score of the fitted dose curve at least 0.9, where 1 is the maximum; inactive means score below 0.9.

Tests used:
[1] = APR_HepG2_NuclearSize_72hr: Apredica 72-hour HepG2 Assay for Nuclear Size (AID 2282925); settings: high-content imaging, actives raise or lower the signal
Outline: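 Read-out: nuclear diameter from Hoechst 33342 images (ArrayScan, 20x, six fields/well), via cell-cycle image analysis. HepG2 were dosed 0.39–200 uM for 72 hr in 0.5% DMSO. Bidirectional fit relative to DMSO.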

[2] = ATG_CRE_CIS: Attagene CIS-FACTORIAL HepG2 Assay for human cAMP Responsive Element (CRE) binding protein 3 (AID 2282926); settings: HepG2 CRE cis-reporter, Attagene multiplexed mRNA; actives raise or lower the signal
Outline: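 Capillary electrophoresis of 6-FAM-labelled, HpaI-digested PCR products quantified reporter transcripts. These came from HepG2 transiently transfected with cis-element reporters and exposed to test chemicals for 24 hours, with DMSO defining baseline activity.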

[3] = biological target: CCAAT/enhancer-binding protein beta (Homo sapiens) (UniProt P17676); assay: ATG_C_EBP_CIS: Attagene CIS-FACTORIAL HepG2 Assay for human CCAAT/Enhancer Binding Protein (C/EBP) beta (AID 2282927); settings: HepG2 Attagene cis-factorial transcription factor reporter; actives raise or lower the signal
Sequence of CCAAT/enhancer-binding protein beta (Homo sapiens) (P17676 whole entry, looked up): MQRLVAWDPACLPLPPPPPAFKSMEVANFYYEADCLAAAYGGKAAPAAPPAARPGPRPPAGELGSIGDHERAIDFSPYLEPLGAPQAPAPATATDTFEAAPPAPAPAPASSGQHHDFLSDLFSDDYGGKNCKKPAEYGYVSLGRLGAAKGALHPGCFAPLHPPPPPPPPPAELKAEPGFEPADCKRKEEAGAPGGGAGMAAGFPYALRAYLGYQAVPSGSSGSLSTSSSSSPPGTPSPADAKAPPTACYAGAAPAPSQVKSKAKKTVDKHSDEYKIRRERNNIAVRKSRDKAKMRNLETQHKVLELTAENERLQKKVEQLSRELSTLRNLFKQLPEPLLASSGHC
Outline: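 HepG2, transient MRTU transfection, 24 h treatment. RT-PCR plus CE fluorescence; DMSO negative control, bidirectional fit.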

[4] = ATG_CMV_CIS: Attagene CIS-FACTORIAL HepG2 Assay for human CMV (Internal Marker) (AID 2282928); settings: HepG2 CMV promoter reporter, transcription factor profiling; actives raise or lower the signal;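 further: endpoint acts as a background internal control marker rather than a target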
Outline: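 Reporter transcripts from transfected HepG2 cells are isolated after 24 h of chemical dosing, reverse-transcribed and amplified. Fragments labeled with 6-FAM are cut with HpaI and quantified by capillary electrophoresis; DMSO defines baseline.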

[5] = ATG_DR4_LXR_CIS: Attagene CIS-FACTORIAL HepG2 Assay for human Liver X Receptor (LXR), DR4 submotif (AID 2282929); settings: HepG2 Attagene DR4 cis-reporter, mRNA transcription; actives raise or lower the signal
Outline: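 Total RNA from 24 h-treated, MRTU-transfected HepG2 cells underwent reverse transcription, PCR, fluorescent primer extension and restriction digestion before capillary electrophoresis. Both increases and decreases in reporter signal were fitted against DMSO.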

[6] = biological target: Aryl hydrocarbon receptor (Homo sapiens) (UniProt P35869); assay: ATG_Ahr_CIS: Attagene CIS-FACTORIAL HepG2 Assay for human Aryl Hydrocarbon Receptor (Ahr) (AID 2282930); settings: HepG2 AhR cis-factorial reporter transcription; actives raise or lower the signal
Sequence of Aryl hydrocarbon receptor (Homo sapiens) (P35869 whole entry, looked up): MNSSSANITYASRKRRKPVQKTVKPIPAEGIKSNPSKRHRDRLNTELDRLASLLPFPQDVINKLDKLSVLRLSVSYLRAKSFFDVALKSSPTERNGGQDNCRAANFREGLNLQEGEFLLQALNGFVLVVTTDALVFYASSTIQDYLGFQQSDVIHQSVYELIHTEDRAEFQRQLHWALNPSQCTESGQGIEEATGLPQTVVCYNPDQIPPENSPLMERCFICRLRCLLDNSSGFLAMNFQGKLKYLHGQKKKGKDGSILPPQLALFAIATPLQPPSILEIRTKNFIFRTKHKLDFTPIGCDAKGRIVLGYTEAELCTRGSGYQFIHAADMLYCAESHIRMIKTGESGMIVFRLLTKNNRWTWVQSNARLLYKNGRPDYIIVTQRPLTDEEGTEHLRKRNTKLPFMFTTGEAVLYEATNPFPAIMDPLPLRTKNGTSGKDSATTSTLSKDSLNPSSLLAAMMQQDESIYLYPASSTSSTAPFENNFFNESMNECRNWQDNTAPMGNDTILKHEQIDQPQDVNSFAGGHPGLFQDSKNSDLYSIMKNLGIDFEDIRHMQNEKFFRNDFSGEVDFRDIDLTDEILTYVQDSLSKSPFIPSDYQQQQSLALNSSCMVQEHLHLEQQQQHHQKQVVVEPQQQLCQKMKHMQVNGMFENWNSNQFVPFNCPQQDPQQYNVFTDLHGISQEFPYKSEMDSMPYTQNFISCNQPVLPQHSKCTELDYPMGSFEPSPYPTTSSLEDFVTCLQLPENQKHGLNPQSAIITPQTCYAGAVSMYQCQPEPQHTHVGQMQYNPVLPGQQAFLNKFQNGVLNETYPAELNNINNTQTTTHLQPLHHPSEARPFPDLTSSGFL
Outline: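 Endogenous factor activity is tracked through cis-promoter reporter units transfected into HepG2 cells. Transcript levels at 24 h are read by fluorescent RT-PCR and capillary electrophoresis, with activity in either direction scored relative to DMSO.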

[7] = ATG_AP_1_CIS: Attagene CIS-FACTORIAL HepG2 Assay for human Activator Protein 1 (AP-1) (AID 2282931); settings: HepG2 Attagene cis-factorial AP-1 reporter mRNA; actives raise or lower the signal
Outline: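 HepG2, transient cis-reporter transfection; 24 h; readout RT-PCR/CE fluorescence; DMSO baseline, gain and loss fitted.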

[8] = ATG_AP_2_CIS: Attagene CIS-FACTORIAL HepG2 Assay for human Activator Protein 2 (AP-2) (AID 2282932); settings: HepG2 AP-2 cis-reporter, Attagene transcription factor profiling; actives raise or lower the signal
Outline: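 Read-out: fluorescent reporter mRNA via RT-PCR and capillary electrophoresis, 24 h post-dose in transiently transfected HepG2. Endogenous factors drive cis-promoter reporters; gain or loss of signal fitted bidirectionally against DMSO.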

[9] = biological target: Retinoic acid receptor alpha (Homo sapiens) (UniProt P10276); assay: ATG_DR5_RAR_CIS: Attagene CIS-FACTORIAL HepG2 Assay for human Retinoic Acid Receptor Alpha (RARE), DR5 submotif (AID 2282934); settings: HepG2 Attagene cis-factorial RARE DR5 reporter, mRNA; actives raise or lower the signal;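 on AC50: reporter responds to endogenous RAR alpha beta and gamma in HepG2 not RARA alone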
Sequence of Retinoic acid receptor alpha (Homo sapiens) (P10276 whole entry, looked up): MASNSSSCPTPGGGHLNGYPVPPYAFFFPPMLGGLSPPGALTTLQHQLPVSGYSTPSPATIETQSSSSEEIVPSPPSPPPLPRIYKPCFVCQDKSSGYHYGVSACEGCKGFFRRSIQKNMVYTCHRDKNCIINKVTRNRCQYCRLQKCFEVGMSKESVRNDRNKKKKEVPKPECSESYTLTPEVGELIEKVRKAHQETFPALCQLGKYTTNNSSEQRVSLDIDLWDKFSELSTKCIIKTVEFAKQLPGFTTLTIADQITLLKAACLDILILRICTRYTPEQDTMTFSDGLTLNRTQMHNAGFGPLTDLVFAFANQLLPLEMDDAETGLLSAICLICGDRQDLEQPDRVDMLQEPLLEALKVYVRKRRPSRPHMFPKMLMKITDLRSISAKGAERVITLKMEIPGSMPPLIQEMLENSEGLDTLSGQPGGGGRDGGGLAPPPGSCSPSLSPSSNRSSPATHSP
Outline: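 After 24 h of chemical exposure, transiently transfected HepG2 cells were lysed for total RNA; the DR5-regulated reporter transcript was quantified via RT-PCR and capillary electrophoresis, with activity fitted bidirectionally against DMSO.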

[10] = ATG_BRE_CIS: Attagene CIS-FACTORIAL HepG2 Assay for human Bone Morphogenetic Protein (BMP) Response Element (BRE) (AID 2282933); settings: HepG2 BMP response element reporter, Attagene transcription factor profiling; actives raise or lower the signal
Outline: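 HepG2 cells transiently transfected with multiplexed cis-element reporter units were dosed with chemical for 24 h. Reporter mRNA was measured by RT-PCR with fluorescent labelling, HpaI digestion and capillary electrophoresis; bidirectional fitting relative to DMSO.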

Measured: AC50

COc1c(Cl)ccc(Cl)c1C(=O)O
inactive: [1] | [2] | [3] | [4] | [5] | [6] | [7] | [8] | [9]

CCC(O)=C1C(=O)CC(C(=O)O)CC1=O (stereo not drawn)
inactive: [1] | [2] | [3] | [4] | [5] | [6] | [7] | [9]

O=C(c1ccc(O)cc1O)c1ccc(O)cc1O
active: [4] 80.5 µM [middle of 4 runs]
inactive: [1] | [2] | [3] | [5] | [6] | [7] | [9]

CC1(C)C(C=C(Cl)Cl)C1C(=O)OCc1cccc(Oc2ccccc2)c1 (stereo not drawn)
inactive: [1] | [2] | [3] | [4] | [6] | [7]
active: [5] 29.9 µM

CCCCCCC(C)OC(=O)COc1nc(F)c(Cl)c(N)c1Cl (stereo not drawn)
inactive: [2] | [3] | [4] | [5] | [7] | [10]

CCCCC(CC)COC(=O)c1ccccc1C(=O)O (stereo not drawn)
inactive: [2] | [3] | [4] | [5] | [7]

O=C(Nc1ccc([N+](=O)[O-])cc1Cl)c1cc(Cl)ccc1O
active: [2] 0.506 µM | [3] 0.463 µM | [4] 1.16 µM | [7] 1.01 µM
inactive: [5] | [6] | [9]

C#C[C@]1(O)CC[C@H]2[C@@H]3CCC4=CC(=O)CC[C@@H]4[C@H]3CC[C@@]21CC
inactive: [2] | [3] | [4] | [5] | [6] | [7] | [8]

CCCCC(CC)CN1C(=O)C2C3C=CC(C3)C2C1=O (stereo not drawn)
active: [5] 85.4 µM | [7] 69.6 µM
inactive: [2] | [3] | [4] | [6]

S=C([S-])NCCNC(=S)[S-].[Mn+2]
inactive: [2] | [3] | [4] | [5] | [6] | [7] | [8] | [10]

CCOC(=O)[C@H](C)Oc1ccc(Oc2nc3ccc(Cl)cc3o2)cc1
inactive: [2] | [3] | [4] | [5] | [6] | [7] | [9]

COC(=O)c1ccc(CNS(C)(=O)=O)cc1S(=O)(=O)NC(=O)Nc1nc(OC)cc(OC)n1
inactive: [2] | [3] | [4] | [5] | [6] | [7] | [9]

CC(C)(C)[C@@H](O)[C@@H](Cc1ccc(Cl)cc1)n1cncn1
active: [2] 13.5 µM | [3] 3.43 µM | [7] 13.5 µM | [9] 32.1 µM
inactive: [4] | [5]

CCCN(CCC)c1c([N+](=O)[O-])cc(C(F)(F)F)c(N)c1[N+](=O)[O-]
active: [4] 24.5 µM | [5] 6.65 µM | [6] 28.9 µM | [7] 63 µM | [10] 36.1 µM
inactive: [2] | [3] | [9]

CCSC(=O)N(CC(C)C)CC(C)C
inactive: [2] | [3] | [4] | [5] | [6] | [7] | [9]

C[C@]12CC[C@@H]3c4ccc(O)cc4C[C@@H](CCCCCCCCCS(=O)CCCC(F)(F)C(F)(F)F)[C@H]3[C@@H]1CC[C@@H]2O (stereo partly drawn)
inactive: [2] | [3] | [4] | [5] | [6] | [7] | [10] | [9]

CCCOC(=O)c1ccc(C(=O)OCCC)nc1
inactive: [2] | [3] | [4] | [5] | [6] | [7] | [9]

COC(=O)CSc1cc(N=c2sc(=O)n3n2CCCC3)c(F)cc1Cl
inactive: [2] | [3] | [4] | [5] | [6] | [7] | [10]

CCNc1nc(N)nc(Cl)n1
inactive: [2] | [3] | [4] | [5] | [7] | [8] | [10] | [9]

CCCCOCCOCCOCc1cc2c(cc1CCC)OCO2
inactive: [2] | [3] | [6] | [8] | [9]
active: [4] 24.3 µM | [5] 89.8 µM | [7] 50 µM

COC(=O)c1c(Cl)nn(C)c1S(=O)(=O)NC(=O)Nc1nc(OC)cc(OC)n1
active: [3] 4.06 µM
inactive: [2] | [4] | [5] | [6] | [7] | [8] | [10] | [9]

COC(=O)c1ccccc1C(=O)O
inactive: [2] | [3] | [4] | [5] | [6] | [7] | [10] | [9]

CCOC(=O)C(C)Oc1ccc(Oc2cnc3cc(Cl)ccc3n2)cc1 (stereo not drawn)
inactive: [2] | [3] | [4] | [5] | [6] | [7] | [9]

CCCCOC(=O)C(C)Oc1ccc(Oc2ccc(C(F)(F)F)cn2)cc1 (stereo not drawn)
inactive: [2] | [3] | [4] | [5] | [6] | [7] | [10] | [9]

Oc1ccc(C(c2ccc(O)cc2)C(Cl)(Cl)Cl)cc1
inactive: [2] | [3] | [4] | [5] | [6] | [7] | [10]

CCCCCOC(=O)COc1cc(N2C(=O)C3=C(CCCC3)C2=O)c(F)cc1Cl
inactive: [2] | [3] | [4] | [6] | [7] | [8] | [10] | [9]
active: [5] 32.6 µM

CCN(CC)C(=O)c1cccc(C)c1
inactive: [2] | [3] | [4] | [5] | [6] | [7] | [8] | [9]

C=CCOC(Cn1ccnc1)c1ccc(Cl)cc1Cl (stereo not drawn)
active: [2] 12.9 µM | [3] 12.4 µM | [4] 33 µM | [5] 76.1 µM | [7] 50 µM | [8] 50 µM
inactive: [6]

CCOC(=O)COc1cc(-n2ncc(C(F)(F)F)c(C)c2=O)c(F)cc1Cl
inactive: [2] | [3] | [4] | [5] | [6] | [7] | [9]

COCCO
inactive: [2] | [3] | [4] | [5] | [6] | [7] | [10] | [9]

N[C@@H](Cc1cc(I)c(Oc2ccc(O)c(I)c2)c(I)c1)C(=O)O
active: [7] 22.6 µM
inactive: [2] | [3] | [4] | [5] | [7] | [8]

O=C(O)C1(C(=O)Nc2ccc(Cl)cc2Cl)CC1
inactive: [2] | [3] | [4] | [5] | [6] | [7] | [8] | [9]

CCCOC(=O)NCCCN(C)C
inactive: [2] | [3] | [4] | [5] | [6] | [7] | [10] | [9]

CCOC(=O)NCCOc1ccc(Oc2ccccc2)cc1
inactive: [2] | [6] | [7] | [9]
active: [3] 13.4 µM | [4] 13.1 µM | [5] 89.6 µM | [10] 27.9 µM
